Experimental data as given in paper PMC10726135, “HNF4α isoforms regulate the circadian balance between carbohydrate and lipid metabolism in the liver”.
In all, about 18,000 sequences were measured (“log2 normalized intensity”: median about 0.39, highest 2% from about 6.6 on). For the sample, the highest values were picked, then their nearest neighbours and some sequences at random.

target: T1, HNF4alpha2 (COS-7 nuclear extract) (Homo sapiens, UniProt P41235 1-474); assay: protein-binding microarray; COS-7 nuclear extract on double-stranded Agilent 4x180k PBM; binding buffer, salt, pH and temperature not given in the material; high values mean tight binding; details: chain copies: 2; label: 3' end of strand 1 on the slide; dsDNA, one strand shown
T1 sequence: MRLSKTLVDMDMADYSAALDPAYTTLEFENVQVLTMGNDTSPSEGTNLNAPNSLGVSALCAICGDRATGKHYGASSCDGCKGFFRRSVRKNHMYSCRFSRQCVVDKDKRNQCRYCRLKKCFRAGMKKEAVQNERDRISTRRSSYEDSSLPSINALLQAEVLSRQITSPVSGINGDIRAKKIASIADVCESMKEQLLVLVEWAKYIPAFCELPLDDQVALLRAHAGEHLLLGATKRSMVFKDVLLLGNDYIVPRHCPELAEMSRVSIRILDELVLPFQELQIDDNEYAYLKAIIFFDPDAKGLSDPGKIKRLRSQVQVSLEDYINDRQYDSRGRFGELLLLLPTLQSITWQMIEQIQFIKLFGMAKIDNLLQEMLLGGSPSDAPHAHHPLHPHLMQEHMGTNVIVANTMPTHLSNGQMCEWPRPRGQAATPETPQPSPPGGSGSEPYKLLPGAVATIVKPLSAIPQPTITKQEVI
Method in brief: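 Using CaPO4, COS-7 cells were transiently transfected with a human HNF4α isoform expression vector, and their nuclear extracts were applied to a custom Agilent SurePrint G3 4x180k double-stranded oligonucleotide array (~60 nt; ~44,000 test sequences in quadruplicate). Bound HNF4α was imaged at 2-µm resolution with an Agilent G2565CA scanner. Agilent software supplied the background-corrected, normalized gProcessedSignal that serves as the binding signal.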

Sequence | binding signal [log2 normalized intensity]
GAGGTTCCTGGAACTCTGACCTTTGCCCCCGCCTAGGGAGATTAGAGTATCGGTCGA | 10.5
CTTTCATACGTTTAACAGTTCCTCCTGGAAGCCTAGGGAGATTAGAGTATCGGTCGA | 1.18
AAAGGTCATATCCAAAATATTTGCAGTGAGGCCTAGGGAGATTAGAGTATCGGTCGA | 1.79
TGAGAGAGCATCCAGATAAAGCTGAAGAAAGCCTAGGGAGATTAGAGTATCGGTCGA | -0.814
TTACATGCCTTATCTGGTTCAAAGGTCATTGCCTAGGGAGATTAGAGTATCGGTCGA | 7.65
GGTGCTGATGTTAACACAAGTTATTACCGTGCCTAGGGAGATTAGAGTATCGGTCGA | 1.03
GGGGGCAAGGTACACCATCTATGAGCTCAAGCCTAGGGAGATTAGAGTATCGGTCGA | 1.28
CCCTTGGAATGTGACCTTAGACCCCTGAATGCCTAGGGAGATTAGAGTATCGGTCGA | 5.74
GGCTAGGGCAAAGATCAAACATACAGTAAAGCCTAGGGAGATTAGAGTATCGGTCGA | 1.77
CAGTTATCAGACAGAGGAATTCAGCAGGATGCCTAGGGAGATTAGAGTATCGGTCGA | -0.611
GTTATCTAATGGAGAGGATGGGGACAAAGGGCCTAGGGAGATTAGAGTATCGGTCGA | 1.47
TCCTCCCCTCCCCTCCCCCCACTCAAAATAGCCTAGGGAGATTAGAGTATCGGTCGA | 6.79
AAAAGGATGCTAGGTTTGTGAGTCCAAAGGGCCTAGGGAGATTAGAGTATCGGTCGA | 4.16
AATGATGATGACTTTTGACCCCAGGGGAAAGCCTAGGGAGATTAGAGTATCGGTCGA | 5.51
GTGCTCTGGGTCTGTCCTTTGTGTTTATGGGCCTAGGGAGATTAGAGTATCGGTCGA | 2.66
CTTTATCTAGATAAGTTTATTTACTTATGTGCCTAGGGAGATTAGAGTATCGGTCGA | 1.49
CAACTGGTATGTTAGATTAGTGTGCAGCTTGCCTAGGGAGATTAGAGTATCGGTCGA | 0.891
AATTACCATTCTTGAGGACAGGCCAAATCCGCCTAGGGAGATTAGAGTATCGGTCGA | 0.0816
AGCTTCTCTTTCTAGGTCACCACCTTTTTTGCCTAGGGAGATTAGAGTATCGGTCGA | 1.37
GATGTTGGGAGGAGTGGACTTTGATCTCAGGCCTAGGGAGATTAGAGTATCGGTCGA | 8.9
TTTCCCTGGTCGACCTCCCCGTCACCCTCCGCCTAGGGAGATTAGAGTATCGGTCGA | 4.15
CCCCTCCCTCCGCAACCTTTACTCCTTGTGGCCTAGGGAGATTAGAGTATCGGTCGA | 3.68
GGACTTTGAACCTTGGGTCTGTAATCTCACGCCTAGGGAGATTAGAGTATCGGTCGA | 7.11
ACACACACATTGCAGTATGCCCCCCCACCCGCCTAGGGAGATTAGAGTATCGGTCGA | 6.13
TATCTTCGTATAGAAACAAGACAGAATGATGCCTAGGGAGATTAGAGTATCGGTCGA | -0.775

Sequence | binding signal [log2 normalized intensity]
ACTTGTTCCCTGTCGCTATCTTATCTGGGCGCCTAGGGAGATTAGAGTATCGGTCGA | 1.62
GAGCAGGGTATCAGTTGAACAGAATAGAGGGCCTAGGGAGATTAGAGTATCGGTCGA | -0.996
GGCCTCCCCATCCTCATGACAGTACCTCTCGCCTAGGGAGATTAGAGTATCGGTCGA | 2.32
CAGGCTGTTTTCCTATAGATTTGTTAAATCGCCTAGGGAGATTAGAGTATCGGTCGA | 1.13
AACTCTCAGTTTGGCTCTTATGTCCCTCCTGCCTAGGGAGATTAGAGTATCGGTCGA | 1.35
ACCAAGGGTCATGCTGGTCTCCTTGCCCCAGCCTAGGGAGATTAGAGTATCGGTCGA | 1.74
ATCCCCTCCTGGACTTTGGTCTCATGGGCCGCCTAGGGAGATTAGAGTATCGGTCGA | 6.4
AACAGTGAATGTTTCGTAATATTTAGGTGTGCCTAGGGAGATTAGAGTATCGGTCGA | 1.49
TTTGATCCTGATGACTGCAGAGCTTGCTCTGCCTAGGGAGATTAGAGTATCGGTCGA | -0.687
AGGGTCTTTGCAACTGTGTGTGGCCTGCACGCCTAGGGAGATTAGAGTATCGGTCGA | 1.38
ATCCTGCAGTTCCTGATCTTTGACCTGGAGGCCTAGGGAGATTAGAGTATCGGTCGA | 5.61
TGTCACACTGGCCTTTGCCCTCGCTGGCGGGCCTAGGGAGATTAGAGTATCGGTCGA | 4.25
GACCTCTGCCCTTCCACCCACTTTATCTTCGCCTAGGGAGATTAGAGTATCGGTCGA | 3.26
TGGACTTTGGTCCTGGTCAGACTTGCCACGGCCTAGGGAGATTAGAGTATCGGTCGA | 4.5
ACACAGTACTTTGTACATGGGAATAGACATGCCTAGGGAGATTAGAGTATCGGTCGA | 0.863
GAATCTACAGAATTCTCATGGAGGACTTTGGCCTAGGGAGATTAGAGTATCGGTCGA | 2.77
TTGATCCAGGATCCTTCTTGACCAGGCAAGGCCTAGGGAGATTAGAGTATCGGTCGA | -0.434
TGGTGCCCTCTGAGTGTTTGACCTTTCACCGCCTAGGGAGATTAGAGTATCGGTCGA | 7.66
TACCTTTCCTGCATTAACATCAACATGGACGCCTAGGGAGATTAGAGTATCGGTCGA | 2.1
TCTTGACCAGGCAAGCTTGACCTTTGATCCGCCTAGGGAGATTAGAGTATCGGTCGA | 10.2
TTTGAAAGAAAGAGACCTTTACCCTGACCTGCCTAGGGAGATTAGAGTATCGGTCGA | 3.55
CTGTGTCATCTGAACTCTGACCAACGCCTCGCCTAGGGAGATTAGAGTATCGGTCGA | 2.73
AGACCCTTATCAGTAGTTCTCCTTTCTGCCGCCTAGGGAGATTAGAGTATCGGTCGA | 1.39
ATAGTTGACCCTTGAACAATGTGGGGGTCGGCCTAGGGAGATTAGAGTATCGGTCGA | 3.7
TTGAGCTGGATGACCTTTGTCCTGGCACAAGCCTAGGGAGATTAGAGTATCGGTCGA | 7.13
